# This is a sample that favours compounds with a hit; in the whole collection about 3.8% have one here.
# S2 tox – viability counter-screen for ATXN expression inhibitors; S2 cells (HEK-293 line with an ATXN2-luciferase reporter) viability, CellTiter-Fluor protease fluorescence, 24 h; Potency, µM (highest dose often 56.7 µM), actives largely listed as cytotoxic; hit rate 0.49% among 400,000; AID 651635; note: nearly all actives have a fitted effect of over 40% in size
# HT1080 IDH1KD tx – kills HT-1080 cells with IDH1 knockdown | HT-1080 IDH1 knockdown viability, ATP luminescence, 48 h | Potency, µM (top dose mostly 46.1 µM), for inactives: at the top dose activity, negative = toxicity, usual class: cytotoxic | hit rate 2% among 360,000;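 note: 0% = DMSO wells and -100% = cell-free medium wells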
#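 Viability of IDH1-knockdown HT-1080 fibrosarcoma cells was assessed by CellTiter-Glo after 48 h at 37 °C with titrated compound; concentration-effect curves were classified by fit quality and response size.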
# ATXN2 expr inh – ATXN2 expression inhibition; HEK-293 ATXN2-luciferase reporter, luminescence, 24 h; Potency, µM (doses to about 57 µM), without a hit: at the top dose activity change, negative = inhibition, usual class: inhibitors; hit rate 0.72% among 360,000; note: % is set by controls: 0 for no effect and ±100 for the full control effect; nearly all actives have a fitted effect of over 55% in size
#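 qHTS (up to 57 uM final) was run with 24 h compound exposure of reporter cells at 37 °C. Each well was multiplexed: SteadyGlo luminescence measured ATXN2-luciferase expression after a fluorogenic Gly-Phe-AFC viability readout (25 uM final).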
# TGFb SMAD3 inh – TGF-b pathway inhibition; HepG2 CAGA-GFP TGF-b/SMAD3 reporter, GFP fluorescence, 18 h; TGF-beta stimulated, 500 pg/mL final; Potency, µM (doses to about 46.1 µM), inactives show top-dose activity, negative = inhibition, actives largely listed as inhibitors; hit rate 1.2% among 410,000; AID 588855; note: % is set by controls: 0 for no effect and ±100 for the full control effect; nearly all actives have a fitted effect of over 65% in size
#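 Per well, imaged GFP fluorescence of HEPG2 CAGA-GFP cells gives the signal; cells get compound, then TGF-beta (500 pg/mL final), 18 h at 37 degrees C; %Activity versus -TGF-beta and +DMSO controls.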
# HT1080NT lethal – kills 2HG-producing HT-1080-NT fibrosarcoma cells; HT-1080-NT fibrosarcoma viability, CellTiter-Glo ATP luminescence, 48 h; Potency, µM (titrated, usually from 46.1 µM), without a hit: top-dose activity, negative = less viability, hits mostly cytotoxic; hit rate 1.6% among 360,000;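 note: NT is the 2HG producing partner of a matched IDH1 knockdown line; 0% = DMSO-treated cells and -100% = media-only wells without cells; nearly all actives have a fitted effect of over 55% in size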
#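 Viability by CellTiter-Glo luminescence after 48 h compound exposure at 37C of HT-1080-NT cells (750/well, RPMI, 5% FBS). % activity scaled between DMSO wells and medium-only wells, then curve-fitted and categorized by curve class.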
# HepG2 viability – HepG2 cytotoxicity, counter-screen for TGF-b inhibitors | HepG2 CAGA-GFP viability, ATP luminescence, 18 h | Potency, µM (highest dose often 46.1 µM), for inactives: top-dose activity change, negative = cytotoxicity, actives largely listed as cytotoxic | hit rate 0.76% among 410,000 | AID 588856
#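 CellTiter-Glo luminescence gave cytotoxicity after 18 hours at 37 degrees C. The cells were HepG2 CAGA-GFP in 1% FBS DMEM, stimulated with 500 pg/mL TGF-beta after compound addition. %Activity was normalised to no-cell wells (complete cell-killing) and DMSO (no toxicity), and curves were fitted and classified.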
# Numbers without * were called inactive; i = inactive; u = inconclusive; x = no result given; ! = repeats disagree; [ ] = dose if it differs, or a comment. Calls come from the whole dose curve; as a rule, active = well fitted curve in the direction sought with a large enough effect; inconclusive = small, poorly fitted or top-dose-only effect, or another doubt; inactive = no such curve, though single readings can be large; an effect the other way counts as inactive or inconclusive. Potency is the fitted concentration of half-maximal effect.
SMILES,S2 tox,HT1080 IDH1KD tx,ATXN2 expr inh,TGFb SMAD3 inh,HT1080NT lethal,HepG2 viability
Cc1cc(C)cc(OCC(=O)N/N=C/c2ccc([N+](=O)[O-])o2)c1,u,-12%,u,u,-10%,-96%
C=C(C)c1nc(Oc2ccccc2)nc(Oc2ccccc2)n1,x,u,u,11µM*,u,-93%
COc1cc(C(=O)/C=C/c2cccnc2)c([N+](=O)[O-])cc1OC,14µM*,u,13µM*,u,u,-93%
O=C(Nc1ccc(N2CCN(Cc3ccccc3F)CC2)cc1)c1ccccc1[N+](=O)[O-],i,-10%,-13%,u,-13%,-25%
CCCCNC(=S)Nc1ccc(Oc2ccccc2)cc1,i,-2%,-10%,u,-10%,-37%
COc1ccc(-c2nc(N3CCN(S(=O)(=O)c4ccccc4)CC3)c3ccccc3n2)cc1,x,x,x,-5%,x,-1%
COc1ccc2nc(/N=C/c3c(C)[nH]n(-c4ccc(C)cc4)c3=O)sc2c1,i,u,4%,-23%,u,8.9µM*
COc1cccc(/C=N/NC(=O)CSCC(=O)Nc2ccccc2)c1O,i,2µM*,28µM*,8%,4µM*,-17%
CCCCN(CC)Cc1ccc(CNC(=O)Nc2ccc(F)cc2)o1,i,u,-13%,u,10µM*,-30%
CN(C)c1nc2c(N)ncnc2n1C1OC(CO)C(O)C1O (stereo unspecified),i,27%,5%,-1%,9%,18%
O=C1/C(=C\c2cc([N+](=O)[O-])ccc2O)SC(=S)N1Cc1ccc(Cl)cc1,x,23µM*,x,-6%,23µM*,-60%
CCOc1ccccc1NC(=O)c1nc(S(=O)(=O)Cc2ccccc2F)ncc1Cl,x,x,x,u,x,-18%
COc1cc2nc(N3CCN(C)CC3)nc(NC3CCN(Cc4ccccc4)CC3)c2cc1OC,x,11µM*,x,x,u,x
C=CC(=O)Nc1cccc(Nc2nc(N[C@H]3CC[C@H](N(C)C)CC3)nc3c2ncn3C(C)C)c1,2µM*,0.65µM*,1µM*,0.71µM*,u,-4%
CCCC(=O)NC(c1ccc(Cl)cc1Cl)c1ccc2cccnc2c1O (stereo unspecified),i,8.2µM*,u,u,u,-18%
COc1ccc(-c2nc3c(c(SCC(=O)N4CCCCC4)n2)Cc2cc(C)ccc2O3)cc1,x,x,x,-2%,x,-3%
COc1cc(OC)c(N(C)C(=O)c2nn(C)c3c2CSc2ccccc2-3)cc1Cl,x,x,x,u,x,-40%
CCOc1ccc(NC(=O)CN(C)C(=O)c2cn(-c3ccc(F)cc3)nc2-c2cccc(OC)c2)cc1OCC,i,-12%,u,u,-11%,-13%
Nc1nc(CCl)nc(Nc2ccc3ccccc3c2)n1,3.4µM*,8.2µM*,3.8µM*,u,2.1µM*,-64%
COc1ccc(OC)c(NC(=O)CCCOc2cc(=O)n(C)c3ccccc23)c1,i,x,9%,-8%,x,-17%
Cc1ccc2nc(N/N=C/c3ccco3)cc(C)c2c1,i,-1%,-29%,u,-8%,11µM*
CC1CCN(S(=O)(=O)c2ccc(NC(=O)Cn3nnc(-c4ccccc4F)n3)cc2)CC1,i,u,-24%,u,20µM*,-44%
COc1cccc(-c2cc3nc(-c4ccccc4)cc(N4CCCC(O)C4)n3n2)c1 (stereo unspecified),i,u,x,13µM*,u,-32%
O=C(CN1C(=O)NC2NC(=O)NC21)N/N=C/c1ccccc1O (stereo unspecified),i,1%,-9%,-4%,1%,-8%
COc1ccc(NC(=O)CSc2nnc(-c3ccc(OC)cc3)s2)cc1,i,x,13%,2%,x,-54%
SMILES,S2 tox,HT1080 IDH1KD tx,ATXN2 expr inh,TGFb SMAD3 inh,HT1080NT lethal,HepG2 viability
COc1ccc(NC(=O)c2cc3ccccc3cc2OC)cc1,i,16µM*,64%,-4%,16µM*,-1%
O=C1C=C(NCc2ccccc2)c2ccccc2C1=O,u,4.6µM*,-22%[11.3 µM],u,3.7µM*,-109%
CCn1cc2nc(SCC(=O)Nc3ccc(OC)c(OC)c3)n(Cc3ccc(OC)cc3)c(=O)c2n1,i,-18%,1%,-17%,-21%,-4%
CC1(C)Cc2ccccc2C(c2cc3ccccc3oc2=O)=N1,u,u,-21%,-21%,21µM*,-16%
CCn1cc(CN2CCCC(CO)(Cc3ccc(F)cc3)C2)c2ccccc21 (stereo unspecified),i,18µM*,u,u,u,-45%
COc1cc(C(C)=O)ccc1OCC(=O)Nc1ccc(S(=O)(=O)N2CCCCC2)cc1,u,2%,x,-1%,0%,0%
Cc1ccc2nc(Cl)c3cc(C(=O)NC4CCCCC4)sc3c2c1,x,x,x,0%,x,0%
Cc1ccc(Nc2nc(N)nc(-c3oc4ccccc4c3C)n2)cc1,i,0.01µM*,x,u,0.0065µM*,3%
Fc1ccc(-c2nn(-c3ccccc3)cc2CNCc2ccccc2)cc1,i,23µM*,2%[11.3 µM],u,21µM*,-107%
Cc1ccc(CCNC(=O)c2sc3ncccc3c2-n2c(C)ccc2C)cc1,u,x,u,11µM*,x,-34%

# Compound activity deposited in PubChem by National Center for Advancing Translational Sciences (NCATS).
